Assay results published in PubChem BioAssay (NCI).
Compounds without any hit were thinned out: in the full panel of roughly 83,000, 20% have a hit.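 Activity criterion: percent growth below 10, measured after cells in 96-well plates were exposed to a single compound concentration for 48 hours.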 Activity calls are given as the source filed them.

Tests used:
Assay in all cases: NCI-60 one-dose screen, 48 h (100 = growth as untreated, 0 = no growth, -100 = all killed)
Details in all cases: 10 µM unless noted
NCI-H23 lung = tested on: NCI-H23 lung
NCI-H226 lung = tested on: NCI-H226 lung
NCI-H322M lung = tested on: NCI-H322M lung
HOP-62 NSCLC = tested on: HOP-62 NSCLC
NCI-H460 lung = tested on: NCI-H460 lung
HOP-92 NSCLC = tested on: HOP-92 NSCLC
NCI-H522 lung = tested on: NCI-H522 lung
A549/ATCC NSCLC = tested on: A549/ATCC NSCLC
786-0 renal = tested on: 786-0 renal
COLO 205 colon = tested on: COLO 205 colon
DU-145 prostate = tested on: DU-145 prostate
K-562 leukemia = tested on: K-562 leukemia
MALME-3M melanoma = tested on: MALME-3M melanoma
MDA-MB-231 breast = tested on: MDA-MB-231 breast
RXF 393 renal = tested on: RXF 393 renal
SF-268 CNS = tested on: SF-268 CNS
SF-295 CNS = tested on: SF-295 CNS
SF-539 CNS = tested on: SF-539 CNS
UACC-257 melanoma = tested on: UACC-257 melanoma
M14 melanoma = tested on: M14 melanoma

Measured: growth

O=C1OC(=O)C2C3CC(c4ccccc43)C12 (stereo not given)
inactive: NCI-H23 lung 101% | NCI-H226 lung 110% | NCI-H322M lung 107% | HOP-62 NSCLC 97.8% | NCI-H460 lung 113% | HOP-92 NSCLC 72.4% | NCI-H522 lung 105% | A549/ATCC NSCLC 91.7% | 786-0 renal 102% | COLO 205 colon 97.8% | DU-145 prostate 145% | K-562 leukemia 111% | MALME-3M melanoma 101% | MDA-MB-231 breast 117% | RXF 393 renal 116% | SF-268 CNS 123% | SF-295 CNS 101% | SF-539 CNS 103% | UACC-257 melanoma 91.8% | M14 melanoma 112%

COc1ccc2c(c1)C(=O)/C(=C/c1cccc(OCC(=O)c3ccccc3)c1)O2
active: HOP-92 NSCLC -58.8% | NCI-H522 lung -67.7% | COLO 205 colon -12.5% | K-562 leukemia -98.3% | RXF 393 renal -56.8% | SF-539 CNS -14.7%
inactive: NCI-H23 lung 41.4% | NCI-H226 lung 80.9% | NCI-H322M lung 108% | HOP-62 NSCLC 103% | NCI-H460 lung 93.1% | A549/ATCC NSCLC 105% | 786-0 renal 104% | DU-145 prostate 13.5% | MALME-3M melanoma 45.1% | MDA-MB-231 breast 67.3% | SF-268 CNS 36.2% | SF-295 CNS 91.3% | UACC-257 melanoma 42.9% | M14 melanoma 49.8%

O=C(N/N=C/c1ccccc1O)c1ccccc1O
inactive: NCI-H23 lung 37.5% | NCI-H226 lung 67% | NCI-H322M lung 32.6% | HOP-62 NSCLC 42.1% | NCI-H460 lung 13.2% | HOP-92 NSCLC 56.5% | A549/ATCC NSCLC 45.4% | 786-0 renal 25.8% | COLO 205 colon 55.5% | DU-145 prostate 38.7% | K-562 leukemia 37.8% | MALME-3M melanoma 47.9% | MDA-MB-231 breast 56.7% | RXF 393 renal 54% | SF-268 CNS 36.6% | SF-295 CNS 42.1% | SF-539 CNS 34.5% | M14 melanoma 36.5%
active: NCI-H522 lung 6.88% | UACC-257 melanoma 5.06%

CCCCN(CCCC)c1ccc(C(=N)c2ccc(N(C)C)cc2)cc1
active: NCI-H23 lung -46.1% | NCI-H226 lung -46.4% | NCI-H322M lung -32% | HOP-62 NSCLC -84% | NCI-H460 lung -88.5% | HOP-92 NSCLC -32.7% | NCI-H522 lung -66.1% | A549/ATCC NSCLC 3.26% | 786-0 renal -84.4% | COLO 205 colon -93.8% | DU-145 prostate -21% | K-562 leukemia -30.9% | MALME-3M melanoma -81.6% | MDA-MB-231 breast -76.7% | RXF 393 renal -75% | SF-268 CNS -21.8% | SF-295 CNS -72.1% | SF-539 CNS -89.1% | UACC-257 melanoma -62.8% | M14 melanoma -93.3%

NS(=O)(=O)c1ccc(-n2nc(-c3ccc(Cl)cc3)ccc2=O)cc1
inactive: NCI-H23 lung 91.1% | NCI-H226 lung 103% | NCI-H322M lung 110% | HOP-62 NSCLC 94.3% | NCI-H460 lung 98% | HOP-92 NSCLC 90.9% | NCI-H522 lung 16% | A549/ATCC NSCLC 95.4% | 786-0 renal 92.9% | COLO 205 colon 113% | DU-145 prostate 102% | K-562 leukemia 45.9% | MALME-3M melanoma 113% | MDA-MB-231 breast 118% | RXF 393 renal 95.6% | SF-268 CNS 96.5% | SF-539 CNS 84.4% | UACC-257 melanoma 96.6% | M14 melanoma 96.2%
active: SF-295 CNS -4.7%

Nc1nccc2c1ccn2-c1ccc(NC(=O)Nc2cccc(C(F)(F)F)c2)cc1
inactive: NCI-H23 lung 90% | NCI-H226 lung 81.9% | NCI-H322M lung 98.2% | HOP-62 NSCLC 94.2% | NCI-H460 lung 90.8% | HOP-92 NSCLC 57.4% | NCI-H522 lung 87.2% | A549/ATCC NSCLC 91.3% | 786-0 renal 110% | COLO 205 colon 92.1% | DU-145 prostate 96.7% | K-562 leukemia 81.5% | MALME-3M melanoma 99.3% | MDA-MB-231 breast 72.9% | RXF 393 renal 97.8% | SF-268 CNS 96.3% | SF-295 CNS 78.2% | SF-539 CNS 86.1% | UACC-257 melanoma 113% | M14 melanoma 91.5%

CC(C)CNCC(O)COc1ccc(C(C)(C)c2ccc(OCC(O)CNCC(C)C)cc2)cc1 (stereo not given)
active: NCI-H460 lung -22.2% | COLO 205 colon -65.8% | K-562 leukemia -60% | MALME-3M melanoma -63.1% | MDA-MB-231 breast -14.4% | SF-539 CNS -41.1% | UACC-257 melanoma -37.4% | M14 melanoma -57.5%
inactive: NCI-H23 lung 84.4% | NCI-H226 lung 88.2% | NCI-H322M lung 81.3% | HOP-62 NSCLC 64.3% | HOP-92 NSCLC 20.2% | NCI-H522 lung 26.4% | A549/ATCC NSCLC 37.5% | 786-0 renal 26.1% | DU-145 prostate 44.7% | RXF 393 renal 41.8% | SF-268 CNS 55.3% | SF-295 CNS 32.4%

O=C(Nc1ccc(-n2cc(-c3ccncc3)c(-c3ccc(O)c(Cl)c3)n2)cc1)Nc1cc(C(F)(F)F)cc(C(F)(F)F)c1
inactive: NCI-H23 lung 47.5% | NCI-H226 lung 87.8% | NCI-H322M lung 51.5% | HOP-62 NSCLC 71.5% | NCI-H460 lung 49.3% | NCI-H522 lung 79.5% | A549/ATCC NSCLC 53.6% | 786-0 renal 50.5% | COLO 205 colon 28.6% | DU-145 prostate 80.6% | K-562 leukemia 57.6% | MALME-3M melanoma 92.1% | MDA-MB-231 breast 78.3% | RXF 393 renal 27% | SF-268 CNS 70.8% | SF-295 CNS 19.6% | SF-539 CNS 62.4% | UACC-257 melanoma 90.3% | M14 melanoma 55.6%
active: HOP-92 NSCLC 2.56%

COc1cc(NC(C)CCCN2C(=O)c3ccccc3C2=O)c2ncccc2c1OC (stereo not given)
inactive: NCI-H23 lung 91.6% | NCI-H226 lung 98.2% | NCI-H322M lung 79.5% | HOP-62 NSCLC 80.7% | NCI-H460 lung 103% | HOP-92 NSCLC 45.4% | NCI-H522 lung 70.8% | A549/ATCC NSCLC 100% | 786-0 renal 91.1% | COLO 205 colon 101% | DU-145 prostate 104% | K-562 leukemia 71.3% | MALME-3M melanoma 74.1% | MDA-MB-231 breast 90.2% | RXF 393 renal 95% | SF-268 CNS 108% | SF-295 CNS 81.1% | SF-539 CNS 98.6% | UACC-257 melanoma 99.4% | M14 melanoma 78.7%

O=C1c2ccccc2OC=C(c2ccccc2)N1CCCCN1CCCCC1
active: COLO 205 colon -33.6%
inactive: NCI-H23 lung 67.2% | NCI-H226 lung 84.3% | NCI-H322M lung 91.2% | HOP-62 NSCLC 38.1% | NCI-H460 lung 46.7% | HOP-92 NSCLC 40.2% | NCI-H522 lung 25% | A549/ATCC NSCLC 46.8% | 786-0 renal 95.4% | DU-145 prostate 48.6% | K-562 leukemia 15.6% | MALME-3M melanoma 67.8% | MDA-MB-231 breast 73.8% | RXF 393 renal 95.7% | SF-268 CNS 55.5% | SF-295 CNS 79.3% | SF-539 CNS 95.7% | UACC-257 melanoma 66.7% | M14 melanoma 68%

COc1cc(NS(=O)(=O)c2ccc(N)cc2)ncn1
inactive: NCI-H23 lung 101% | NCI-H226 lung 112% | NCI-H322M lung 104% | HOP-62 NSCLC 108% | NCI-H460 lung 110% | HOP-92 NSCLC 105% | NCI-H522 lung 114% | A549/ATCC NSCLC 102% | 786-0 renal 99.1% | COLO 205 colon 113% | DU-145 prostate 118% | K-562 leukemia 92.9% | MALME-3M melanoma 97.4% | MDA-MB-231 breast 94.7% | RXF 393 renal 112% | SF-268 CNS 109% | SF-295 CNS 102% | SF-539 CNS 112% | UACC-257 melanoma 106% | M14 melanoma 107%

Cc1[nH]c2ccc(F)cc2c1CCNC(=O)C1CCN(C(=O)c2ccc(-c3ccccc3)cc2)CC1
inactive: NCI-H23 lung 45.5% | NCI-H226 lung 57.3% | NCI-H322M lung 87% | HOP-62 NSCLC 64.4% | NCI-H460 lung 51% | HOP-92 NSCLC 70.6% | NCI-H522 lung 41.6% | A549/ATCC NSCLC 39.1% | 786-0 renal 63.3% | COLO 205 colon 36.7% | DU-145 prostate 68.8% | K-562 leukemia 17.3% | MALME-3M melanoma 63.6% | MDA-MB-231 breast 62.7% | RXF 393 renal 54.5% | SF-268 CNS 60.4% | SF-295 CNS 37.6% | SF-539 CNS 66.8% | UACC-257 melanoma 58.1% | M14 melanoma 40.8%

CC(C)C(=O)Nc1nc2c(s1)CCCc1ccn(S(=O)(=O)c3ccccc3)c1-2
inactive: NCI-H23 lung 86.8% | NCI-H226 lung 94% | NCI-H322M lung 90% | HOP-62 NSCLC 90.6% | NCI-H460 lung 103% | HOP-92 NSCLC 112% | NCI-H522 lung 70.5% | A549/ATCC NSCLC 82.3% | 786-0 renal 89.9% | COLO 205 colon 110% | DU-145 prostate 98.8% | K-562 leukemia 73.8% | MALME-3M melanoma 114% | MDA-MB-231 breast 108% | RXF 393 renal 119% | SF-268 CNS 99.2% | SF-295 CNS 90.6% | SF-539 CNS 100% | UACC-257 melanoma 93.7% | M14 melanoma 96.9%

COc1ccc(-c2nn(-c3cccc(Cl)c3)cc2-c2cc(-c3ccc(Br)cc3)[nH]c(=O)c2C#N)cc1
inactive: NCI-H23 lung 86.8% | NCI-H226 lung 84% | NCI-H322M lung 83.9% | HOP-62 NSCLC 93.8% | NCI-H460 lung 48.9% | HOP-92 NSCLC 82.1% | NCI-H522 lung 74.7% | A549/ATCC NSCLC 68.2% | 786-0 renal 102% | COLO 205 colon 104% | DU-145 prostate 56.5% | K-562 leukemia 81.8% | MALME-3M melanoma 69.1% | MDA-MB-231 breast 60.8% | RXF 393 renal 75.3% | SF-268 CNS 89.1% | SF-295 CNS 99.1% | SF-539 CNS 81% | UACC-257 melanoma 93.4% | M14 melanoma 81.4%

CC(CCC(=O)O)[C@H]1CCC2C3C(=O)C[C@@H]4CC(=O)CC[C@]4(C)C3CC(=O)[C@@]21C (stereo not given in full)
inactive: NCI-H23 lung 101% | NCI-H226 lung 103% | NCI-H322M lung 111% | HOP-62 NSCLC 112% | NCI-H460 lung 107% | HOP-92 NSCLC 96.2% | NCI-H522 lung 117% | A549/ATCC NSCLC 98.7% | 786-0 renal 106% | COLO 205 colon 119% | DU-145 prostate 114% | K-562 leukemia 94.2% | MALME-3M melanoma 97.5% | MDA-MB-231 breast 90.7% | RXF 393 renal 110% | SF-268 CNS 110% | SF-295 CNS 92.9% | SF-539 CNS 111% | UACC-257 melanoma 112% | M14 melanoma 110%
